# Assay results reported in article PMC4336329 (PLoS ONE, 2015).
# Hit rate of the full screen: of about 310,000 compounds, about 14,000 (4.5%) showed an effect of 50% or more. The effect is printed as a negative number. Shown is part of a subset that was picked to be rich in strong results.
# Target: human ether-à-go-go-related gene (hERG) potassium channel (human, UniProt Q12809)
# Assay: primary screen, population patch clamp on CHO cells stably expressing hERG; higher = less effect of the substance
# 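Further: peak tail current of the secondary pulse compared with the same well before compound.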
# Chain of human ether-à-go-go-related gene (hERG) potassium channel (Q12809 whole entry, looked up): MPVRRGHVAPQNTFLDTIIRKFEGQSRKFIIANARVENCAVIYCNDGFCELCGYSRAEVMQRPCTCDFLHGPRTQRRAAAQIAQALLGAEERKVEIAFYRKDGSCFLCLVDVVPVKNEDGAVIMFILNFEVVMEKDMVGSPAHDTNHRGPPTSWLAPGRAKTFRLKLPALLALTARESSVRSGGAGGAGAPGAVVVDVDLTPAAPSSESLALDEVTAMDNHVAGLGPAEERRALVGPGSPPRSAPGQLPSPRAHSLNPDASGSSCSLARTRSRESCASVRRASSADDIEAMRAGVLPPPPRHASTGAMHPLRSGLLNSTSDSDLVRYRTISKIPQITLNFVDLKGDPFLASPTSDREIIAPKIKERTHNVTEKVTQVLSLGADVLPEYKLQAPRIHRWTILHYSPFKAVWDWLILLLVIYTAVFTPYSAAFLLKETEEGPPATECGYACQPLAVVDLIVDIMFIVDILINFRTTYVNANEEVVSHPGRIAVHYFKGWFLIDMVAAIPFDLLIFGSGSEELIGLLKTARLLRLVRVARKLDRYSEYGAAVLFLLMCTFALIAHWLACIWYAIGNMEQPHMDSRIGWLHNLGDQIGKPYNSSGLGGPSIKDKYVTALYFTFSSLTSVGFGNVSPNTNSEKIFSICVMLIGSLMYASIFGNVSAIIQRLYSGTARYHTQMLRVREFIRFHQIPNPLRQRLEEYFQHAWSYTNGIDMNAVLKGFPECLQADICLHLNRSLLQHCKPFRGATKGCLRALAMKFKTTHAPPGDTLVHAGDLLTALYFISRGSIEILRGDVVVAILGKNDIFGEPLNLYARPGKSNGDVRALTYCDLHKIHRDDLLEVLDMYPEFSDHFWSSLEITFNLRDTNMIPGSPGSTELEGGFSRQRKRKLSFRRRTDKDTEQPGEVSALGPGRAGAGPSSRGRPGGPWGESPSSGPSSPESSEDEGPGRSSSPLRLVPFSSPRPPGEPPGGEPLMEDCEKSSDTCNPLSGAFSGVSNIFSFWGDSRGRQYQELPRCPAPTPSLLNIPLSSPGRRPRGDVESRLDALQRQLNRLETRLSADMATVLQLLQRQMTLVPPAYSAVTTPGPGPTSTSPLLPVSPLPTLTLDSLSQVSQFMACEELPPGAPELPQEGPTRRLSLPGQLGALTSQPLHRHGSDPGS
row,SMILES,"hERG current change (%, negative = inhibition) at 10uM"
1,CN(C)c1nc(Oc2ccc(=O)n(-c3ccccc3)n2)nc(N2CCOCC2)n1,9.19%
2,CCOC(=O)C(C)n1nc(-c2ccccc2)c2ccccc2c1=O (stereo not drawn),15.9%
3,Cc1ccc(-c2nc(CN(C)C(C3CC3)C3CC3)c(C)o2)cc1,-56.6%
4,COc1ccc(S(=O)(=O)N(CC(=O)NCc2ccncc2)c2ccc(C)cc2)cc1OC,-6.77%
5,NC(=O)C1CCN(CCC(=O)Nc2cccc(Cl)c2)CC1,0.151%
6,O=C(O)CCC(=O)Nc1cc(C(F)(F)F)cc(C(F)(F)F)c1,15.1%
7,COc1ccc(OC)c(NC(=O)Cn2c(CCC(=O)O)ccc2-c2ccc(C)cc2)c1,-7.22%
8,O=C1CN(c2nnnn2-c2ccccc2)CCN1,-6.89%
9,CC1CC1C(=O)OCC(=O)NNC(=O)c1ccc([N+](=O)[O-])cc1 (stereo not drawn),-2.32%
10,N#Cc1c(NC(=O)CCN2C(=O)c3ccccc3C2=O)oc(-c2ccccc2)c1-c1ccccc1,-11.7%
11,COc1ccc(OCC(=O)N2CCN(Cc3ccc4c(c3)OCO4)CC2)cc1,-12.2%
12,COCCNC(=O)Cn1cc(C(=O)c2ccccc2F)c2ccccc21,12.5%
13,O=S(=O)(Cc1noc(-c2ccc(Cl)cc2)n1)Cc1ccco1,-4.77%
14,O=C(CSc1nnc(CNC(=O)c2ccccc2F)o1)NC1CCCC1,10.7%
15,Cc1nc2cc(C(=O)O)ccc2s1,5.41%
16,O=C(COc1ccc(Br)cc1)Nc1ccccc1C(=O)NC1CC1,-6.57%
17,CCOc1ccc(OCCC(=O)N2CCN(S(=O)(=O)c3cccc(F)c3)CC2)cc1,-62.4%
18,O=C(Nc1cc(Cl)ccc1O)c1cc(-c2ccco2)on1,8.36%
19,COCC1CCCN(Cc2nc(Cc3ccccc3)no2)C1 (stereo not drawn),11.6%
20,COc1ccccc1N1CCN(Cc2ccc(F)cc2)CC1,-14.7%
21,COc1ccc(CNc2c(CO)cnc3c2cnn3C)cc1,-13%
22,Cc1ccc(NC(=O)CNc2ccccc2CN(C)C2CCCCC2)cc1,-59.1%
23,Cc1ccc(CNC(=O)c2ccc3c(=O)n(CCCN4CCCC4=O)c(=S)[nH]c3c2)cc1,6.41%
24,CN(CC(=O)Nc1cccc(F)c1)C(=O)CCc1nc2ccccc2c(=O)[nH]1,2.42%
25,O=C(C1CCCN(c2ncnc3c2nc2n3CCCCC2)C1)N1CCN(c2cccc(Cl)c2)CC1 (stereo not drawn),-72.8%
26,O=C(c1cn(CC2CCCCC2)nn1)N1CCN(c2ccc(F)cc2)CC1,-52.5%
27,Cl.Fc1ccc2c(c1)nnn2C1CCN(Cc2nnnn2C2CCCCC2)CC1,-38.1%

row,SMILES,"hERG current change (%, negative = inhibition) at 10uM"
1,CCOc1ccc(CN(C)C(=O)[C@H](Cc2ccccc2)NC(=O)OCc2ccccc2)cc1OC,-15.7%
2,CC(CCc1ccccc1)NC(=O)CNc1cccc([N+](=O)[O-])c1 (stereo not drawn),-30.1%
3,CCOc1ccc(NC(=O)c2cc([N+](=O)[O-])ccc2N2CCOCC2)cc1,-55.5%
4,COc1ccc2[nH]c3c(=O)n(CCCCC(=O)NCCC(C)C)c(=S)[nH]c3c2c1,16.3%
5,O=C(O)c1cc(-c2ccc(/C=C3\NC(=O)N(c4ccc(Cl)cc4)C3=O)o2)ccc1Cl,7.5%
6,C=CCNC(=O)C(C)Sc1ccc(Cl)cc1 (stereo not drawn),0.00948%
7,Cc1ccc(S(=O)(=O)N2CCN(c3nccnc3C#N)CC2)cc1,-54.8%
8,C=CCSc1nc(=O)n2ccc(C)cc2n1,-22.9%
9,O=C(NCc1ccc(F)cc1)C1CCCN1S(=O)(=O)c1ccccc1C(F)(F)F (stereo not drawn),-13.4%
10,CCCn1c(SCC(=O)N2CCN(C(=O)c3ccco3)CC2)nc2ccccc2c1=O,-82.8%
11,CCOc1ccc(CCNC(=O)COC(=O)c2ccc(S(=O)(=O)N3CCCC3)cc2)cc1OCC,25.7%
12,CN1CCN(CCCNC(=O)c2cc3c(=O)oc4ccccc4c3s2)CC1,-14.2%
13,CCCCCCOc1ccc(/C(C)=N/NC2=NCCN2)cc1,-19.9%
14,O=C(CSc1nnc(-c2ccccc2)c2ccccc12)NCCN1C(=O)CSC1=O,-27.6%
15,O=C(C1=C[C@@H](c2ccc(Br)cc2)C[C@@H](OCc2ccc(CO)cc2)O1)N1CCN(Cc2ccc3c(c2)OCO3)CC1,-9.55%
16,NC(=O)c1c(NC(=O)CSc2nc3c(c(C(F)(F)F)n2)CCc2ccccc2-3)sc2c1CCCC2,-1.81%
17,CCC(C)(C)NC(=O)C(C(C)C)N(CC1CCCO1)C(=O)CNS(=O)(=O)c1ccccc1 (stereo not drawn),-2.21%
18,CC(C(=O)N1CCN(c2ccccc2F)CC1)c1ccc([N+](=O)[O-])cc1 (stereo not drawn),-68.4%
19,CC1CCCC(C)N1C(=O)C1CC(c2ccc(F)cc2)=NO1 (stereo not drawn),-7.79%
20,Cl.OC(CNCCCN1CCCCC1)COc1ccccc1 (stereo not drawn),-4.25%
21,Nc1c(C(=O)CSc2nc(-c3ccccc3)cs2)c(=O)[nH]c(=O)n1C1CC1,-7.63%
22,CCn1c(SCC(=O)NCC(=O)Nc2ccc(F)cc2)nnc1-c1cccs1,-25.1%
23,CCCCC(=O)N1CCCC(c2nc3c(nnn3Cc3cc(C)ccc3C)c(=O)[nH]2)C1 (stereo not drawn),-52.2%
24,Cc1cccc(NC(=O)CN(C)S(=O)(=O)c2ccc3c(c2)n(C)c(=O)c(=O)n3C)c1C,-7.72%
25,COC(=O)c1cccc(NCN2C(=O)c3ccccc3C2=O)c1,1.11%
26,Cc1cccc(NS(=O)(=O)c2cccc(C(=O)N3CCN(c4ccccn4)CC3)c2)c1,-22.7%
27,COc1cc(/C=N/NC(=O)c2ccc(Cn3cc([N+](=O)[O-])cn3)o2)cc(Br)c1O,-77.5%
